A short description of test [1]: NCI Yeast Anticancer Drug Screen. Data for the rad50 strain (AID 155).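 Also: 0% = growth of vehicle-only cultures of the same strain.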 Conditions: S. cerevisiae rad50 strain growth inhibition, stronger effect = higher value. An outline of the steps:
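Vehicle-treated cultures provide the reference for the growth inhibition reported for compound-exposed, repair-deficient yeast.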

A short description of test [2]: NCI Yeast Anticancer Drug Screen. Data for the mec2-1 strain (AID 157). Conditions: S. cerevisiae mec2-1 strain, stronger effect = higher value. The gist of the method:
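Mutant yeast (mec2-1) grown with compound; growth inhibition relative to vehicle control reported.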

A short description of test [3]: NCI Yeast Anticancer Drug Screen. Data for the sgs1 mgt1 strain (AID 161).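 Also: 0% = growth of cultures given vehicle only.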 The following applies: S. cerevisiae sgs1 mgt1 strain, stronger effect = higher value. An outline of the steps: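 Yeast cells carrying a defined DNA-repair defect were exposed to test compounds. Growth inhibition was measured relative to vehicle-treated controls.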
The nature of test [4]: NCI Yeast Anticancer Drug Screen. Data for the cln2 rad14 strain (AID 165).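 Also: 0% = growth equal to vehicle treated cultures.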 The following applies: S. cerevisiae cln2 rad14 strain, stronger effect = higher value. An outline of the steps:
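Readout is yeast growth inhibition versus vehicle-treated controls, using a strain with cln2 and rad14 alterations exposed to compound.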

The nature of test [5]: NCI Yeast Anticancer Drug Screen. Data for the bub3 strain (AID 167). Conditions: S. cerevisiae bub3 mutant strain, stronger effect = higher value. An outline of the steps:
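Mutant yeast screening strain plus compound; vehicle-treated cultures serve as the 0% inhibition reference.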

Test [6] is described as follows: NCI Yeast Anticancer Drug Screen. Data for the mlh1 rad18 strain (AID 175). The following applies: S. cerevisiae mlh1 rad18 strain growth inhibition, stronger effect = higher value. An outline of the steps:
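Genetically defined yeast (DNA repair-deficient) exposed to compounds; growth inhibition determined relative to vehicle.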

Setting [7] is: at 5.0 µM (retest, dose inferred, filed as 0.5).
Where [8] appears, read: at 50.0 µM (retest, dose inferred, filed as 5.0).

Values joined by “and” are separate entries in the source; they are usually repeats but may differ in a detail not shown here. Identical values can stand only once. This is part of a sample that, as a whole, favours compounds with a hit. Of some 79,000 tested, about 15% had one in any assay. A structure can be active in one record and inactive in another. Active and inactive are the calls of the source. Rule as the data show it: active = growth inhibition above about 70%; inactive = the rest.

Our source for the growth inhibition values is PubChem BioAssay (NCI).

For `O=C(O)CN(CCN(CC(=O)O)CC(=O)O)CC(=O)O`, the growth inhibition in test [1] (setting [7]) is 8% (inactive); in test [1] (setting [8]), 69% (inactive); in test [1] (at 50.0 µM), 27.9% (inactive) and 13.8% (inactive) and 43.4% (inactive); in test [2] (setting [7]), 14% (inactive); in test [2] (setting [8]) it was 70% (active); in test [2] (at 50.0 µM), 42.2% (inactive) and 20% (inactive) and 30.6% (inactive). Also, the growth inhibition in test [3] (setting [7]) was 11% (inactive); in test [3] (setting [8]), 74% (active); in test [3] (at 50.0 µM), 65.8% (inactive) and 26.2% (inactive) and 57.2% (inactive); in test [4] (setting [7]), -3% (inactive); in test [4] (setting [8]) it was 49% (inactive); in test [4] (at 50.0 µM), -14.9% (inactive) and -22.5% (inactive) and 17.4% (inactive). The growth inhibition is 10% (inactive) in test [5] (setting [7]); 66% (inactive) in test [5] (setting [8]); 60.7% (inactive) and 38% (inactive) and 53.3% (inactive) in test [5] (at 50.0 µM); 6% (inactive) in test [6] (setting [7]); 70% (active) in test [6] (setting [8]); 44.4% (inactive) and 24.2% (inactive) and 46.9% (inactive) in test [6] (at 50.0 µM).

With `FC(F)(F)c1cccc(CCl)c1`, the growth inhibition is -1% (inactive) in test [1] (setting [7]); 3% (inactive) in test [1] (setting [8]); 24.8% (inactive) in test [1] (at 50.0 µM); 0% (inactive) in test [2] (setting [7]); 1% (inactive) in test [2] (setting [8]); -5.7% (inactive) in test [2] (at 50.0 µM). For the same compound, the growth inhibition in test [3] (setting [7]) was -1% (inactive); in test [3] (setting [8]), 1% (inactive); in test [3] (at 50.0 µM), -17.4% (inactive); in test [4] (setting [7]) it was -5% (inactive); in test [4] (setting [8]), -6% (inactive); in test [4] (at 50.0 µM), -20.2% (inactive). The growth inhibition in test [5] (setting [7]) was -3% (inactive); in test [5] (setting [8]), 7% (inactive); in test [5] (at 50.0 µM), -8.25% (inactive); in test [6] (setting [7]), -2% (inactive); in test [6] (setting [8]), 4% (inactive); in test [6] (at 50.0 µM) it was 38.5% (inactive).

Consider `CC12CCC3C(CCC4CC(N5CCCCC5)=CCC43C)C1CCC2O` (configuration not stated), for which the growth inhibition in test [1] (setting [7]) is -3% (inactive); in test [1] (setting [8]), 98% (active); in test [1] (at 50.0 µM) it was 48.5% (inactive); in test [2] (setting [7]) it was -12% (inactive); in test [2] (setting [8]), 97% (active); in test [2] (at 50.0 µM), 89.4% (active). Moreover, the growth inhibition in test [3] (setting [7]) is 5% (inactive); in test [3] (setting [8]) it was 99% (active); in test [3] (at 50.0 µM), 47.1% (inactive); in test [4] (setting [7]) it was 5% (inactive); in test [4] (setting [8]), 98% (active); in test [4] (at 50.0 µM) it was 73% (active). In addition, the growth inhibition in test [5] (setting [7]) is -8% (inactive); in test [5] (setting [8]) it was 98% (active); in test [5] (at 50.0 µM), 84.5% (active); in test [6] (setting [7]), -3% (inactive); in test [6] (setting [8]), 98% (active); in test [6] (at 50.0 µM), 98.5% (active).

Turning to `CCCCCCCCCCCCCCCc1cccc(O)c1O`, the growth inhibition in test [1] (setting [7]) is -2% (inactive); in test [1] (setting [8]), -7% (inactive); in test [1] (at 50.0 µM), 51.2% (inactive); in test [2] (setting [7]), -2% (inactive); in test [2] (setting [8]) it was 3% (inactive); in test [2] (at 50.0 µM), 92.1% (active). Also, the growth inhibition in test [3] (setting [7]) was -1% (inactive); in test [3] (setting [8]) it was 27% (inactive); in test [3] (at 50.0 µM), 51.5% (inactive); in test [4] (setting [7]), -4% (inactive); in test [4] (setting [8]) it was -8% (inactive); in test [4] (at 50.0 µM), -5.3% (inactive). For the same compound, the growth inhibition in test [5] (setting [7]) is 1% (inactive); in test [5] (setting [8]) it was -4% (inactive); in test [5] (at 50.0 µM), 48.4% (inactive); in test [6] (setting [7]), -6% (inactive); in test [6] (setting [8]), 7% (inactive); in test [6] (at 50.0 µM), 82.7% (active).

For `CC1(C)C(=O)C=CC2(C)C1CC(O)C1(C)C2CCC2(C)C(c3ccoc3)OC(=O)C3OC321` (configuration not stated), the growth inhibition is 15% (inactive) in test [1] (setting [7]); 16% (inactive) in test [1] (setting [8]); 86.8% (active) in test [1] (at 50.0 µM); 4% (inactive) in test [2] (setting [7]); 12% (inactive) in test [2] (setting [8]); 86.5% (active) in test [2] (at 50.0 µM). Further, the growth inhibition in test [3] (setting [7]) is 11% (inactive); in test [3] (setting [8]), 52% (inactive); in test [3] (at 50.0 µM) it was 82.7% (active); in test [4] (setting [7]) it was 4% (inactive); in test [4] (setting [8]), 8% (inactive); in test [4] (at 50.0 µM), 76.5% (active). Further, the growth inhibition was 3% (inactive) in test [5] (setting [7]); 12% (inactive) in test [5] (setting [8]); 82.2% (active) in test [5] (at 50.0 µM); 16% (inactive) in test [6] (setting [7]); 18% (inactive) in test [6] (setting [8]); 44.5% (inactive) in test [6] (at 50.0 µM).

Turning to `CC1=CC2OC3CC4OC(=O)/C=C/C=C/C(=O)OCCC(C)C(O)C(=O)OCC2(CC1O)C4(C)C31CO1` (configuration not stated), the growth inhibition is 96% (active) in test [1] (setting [7]); 98% (active) in test [1] (setting [8]); 92.3% (active) in test [1] (at 50.0 µM); 96% (active) in test [2] (setting [7]); 98% (active) in test [2] (setting [8]); 93.1% (active) in test [2] (at 50.0 µM). For the same compound, the growth inhibition in test [3] (setting [7]) was 98% (active); in test [3] (setting [8]) it was 99% (active); in test [3] (at 50.0 µM), 93.2% (active); in test [4] (setting [7]), 97% (active); in test [4] (setting [8]), 98% (active); in test [4] (at 50.0 µM), 91.7% (active). In addition, the growth inhibition is 96% (active) in test [5] (setting [7]); 98% (active) in test [5] (setting [8]); 91.7% (active) in test [5] (at 50.0 µM); 96% (active) in test [6] (setting [7]); 97% (active) in test [6] (setting [8]); 91.5% (active) in test [6] (at 50.0 µM).

For `O=c1c[n+](-c2ccc[nH+]c2)[nH]o1.[Cl][Hg][Cl]`, the growth inhibition is 99% (active) in test [1] (setting [7]); 99% (active) in test [1] (setting [8]); 99.3% (active) in test [1] (at 50.0 µM); 100% (active) in test [2] (setting [7]); 100% (active) in test [2] (setting [8]); 99.5% (active) in test [2] (at 50.0 µM). The growth inhibition in test [3] (setting [7]) is 100% (active); in test [3] (setting [8]), 100% (active); in test [3] (at 50.0 µM), 99.5% (active); in test [4] (setting [7]), 99% (active); in test [4] (setting [8]) it was 99% (active); in test [4] (at 50.0 µM) it was 99.3% (active). Also, the growth inhibition in test [5] (setting [7]) was 99% (active); in test [5] (setting [8]), 99% (active); in test [5] (at 50.0 µM), 99.4% (active); in test [6] (setting [7]), 99% (active); in test [6] (setting [8]) it was 99% (active); in test [6] (at 50.0 µM), 99.2% (active).

Consider `CC(=O)O.CC(=O)[O-].CC(=O)[O-].[Co+3].[NH-]CC[NH-].[NH-]CC[NH-]`, for which the growth inhibition was -5% (inactive) in test [1] (setting [7]); 94% (active) in test [1] (setting [8]); 23.3% (inactive) in test [1] (at 50.0 µM); -5% (inactive) in test [2] (setting [7]); 98% (active) in test [2] (setting [8]); 10.3% (inactive) in test [2] (at 50.0 µM). In addition, the growth inhibition was 2% (inactive) in test [3] (setting [7]); 97% (active) in test [3] (setting [8]); -3.35% (inactive) in test [3] (at 50.0 µM); -4% (inactive) in test [4] (setting [7]); 96% (active) in test [4] (setting [8]); 31.6% (inactive) in test [4] (at 50.0 µM). Further, the growth inhibition in test [5] (setting [7]) is 38% (inactive); in test [5] (setting [8]), 98% (active); in test [5] (at 50.0 µM) it was -1.65% (inactive); in test [6] (setting [7]), -7% (inactive); in test [6] (setting [8]) it was 97% (active); in test [6] (at 50.0 µM), 4.05% (inactive).

For the compound `CN(C)CC1CCCCC1=O` (configuration not stated), the growth inhibition was -169% (inactive) in test [1] (setting [7]); 36% (inactive) in test [1] (setting [8]); 73.7% (active) and 1.45% (inactive) and -1.35% (inactive) in test [1] (at 50.0 µM); -52% (inactive) in test [2] (setting [7]); -24% (inactive) in test [2] (setting [8]); 56.2% (inactive) and -13.8% (inactive) and -15.9% (inactive) in test [2] (at 50.0 µM). Also, the growth inhibition in test [3] (setting [7]) is -67% (inactive); in test [3] (setting [8]) it was -6% (inactive); in test [3] (at 50.0 µM), 47.4% (inactive) and -15.4% (inactive) and -9.6% (inactive); in test [4] (setting [7]) it was -77% (inactive); in test [4] (setting [8]) it was 3% (inactive); in test [4] (at 50.0 µM), 59.5% (inactive) and 8.3% (inactive) and 0.7% (inactive). Also, the growth inhibition is -69% (inactive) in test [5] (setting [7]); -26% (inactive) in test [5] (setting [8]); 35% (inactive) and -23.4% (inactive) and -3.6% (inactive) in test [5] (at 50.0 µM); -131% (inactive) in test [6] (setting [7]); -38% (inactive) in test [6] (setting [8]); 71.9% (active) and 18.1% (inactive) and 5.25% (inactive) in test [6] (at 50.0 µM).
